{
  "source": "PubChem BioAssay (NCI)",
  "note": "About 79,000 compounds went through this panel and 15% of them were active in at least one assay; those are over-represented in the sample as a whole. The source made the active and inactive calls. No stated cut-off is given here; in the data, active means growth inhibition above about 70%; inactive means the rest.",
  "data": [
    {"experiment": "NCI Yeast Anticancer Drug Screen. Data for the bub3 strain (AID 167)", "settings": "S. cerevisiae bub3 mutant strain, at 50.0 µM, active compounds read high", "method_in_brief": "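Yeast carrying a defined mutation is treated with each compound, and growth is compared with that of vehicle-exposed cells to give inhibition.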", "values": [
      {"smiles": "Oc1c(Cl)cc(Cl)c2cccnc12", "growth inhibition": "98.5% (active)"},
      {"smiles": "COc1ccc2c(c1)[n+]([O-])c(-c1ccccc1)c(N)[n+]2[O-]", "growth inhibition": "99.2% (active)"},
      {"smiles": "O=c1cccccc1[O-].O=c1cccccc1[O-].O=c1cccccc1[O-].[Sm+3]", "growth inhibition": "93% (active)"},
      {"smiles": "CCCCCCCCCCCCCCCCNc1ccn(C2CC(OP(=O)(O)OCC3OC(n4cc(CC)c(=O)[nH]c4=O)CC3O)C(CO)O2)c(=O)n1", "note": "(stereo not given)", "growth inhibition": "11.8% (inactive)"},
      {"smiles": "Nc1ccccc1OCC(O)CN1CCN(Cc2ccccc2)CC1", "note": "(stereo not given)", "growth inhibition": "23.9% (inactive)"},
      {"smiles": "O=S(=O)(O)c1ccc(O)c2cc(Nc3ccccc3)ccc12", "growth inhibition": "11.6% (inactive)"},
      {"smiles": "CCOC(=O)/C(=C\\c1ccc(-c2ccccc2)cc1)C(C)=O", "growth inhibition": "66.9% (inactive)"},
      {"smiles": "O=C(C(Oc1ccc(Cl)cc1)Oc1ccc(Cl)cc1)N(O)c1ccccc1OCc1ccccc1", "growth inhibition": "47.9% (inactive)"},
      {"smiles": "CN(C)CC1CCC/C(=C\\c2ccc(Cl)cc2)C1=O", "note": "(stereo not given)", "growth inhibition": "91.4% (active)"},
      {"smiles": "COc1ccc(/C=N/Nc2ccccc2)cc1", "growth inhibition": "99% (active)"},
      {"smiles": "O=C1c2ccccc2-c2ccccc2C(=O)C1(Br)Br", "growth inhibition": "66.7% (inactive)"},
      {"smiles": "CC(=O)Nc1ccc(C(=O)n2[nH]c(C)c(/C=C3\\C(=O)C=Cc4ccccc43)c2=O)cc1", "growth inhibition": "99.2% (active)"},
      {"smiles": "CC1OC2CC(=O)OC2C2=C1C(=O)c1c(O)cccc1C2=O", "note": "(stereo not given)", "growth inhibition": "91.4% (active)"},
      {"smiles": "CCOC(=O)C(CCSC)C(=O)OCC", "growth inhibition": "-2.4% (inactive)"},
      {"smiles": "C[CH2][Sn]([CH2]C)([O]C(=O)c1cccc(OC)c1)[O][Sn]([CH2]C)([CH2]C)[O]C(=O)c1cccc(OC)c1", "growth inhibition": "37.5% (inactive)"}
    ]}
  ]
}
